Bioassay records (PubChem)
G9a block: G9a (human) methyltransferase inhibition; G9a H3K9 monomethylation, AlphaScreen, 2 h; Potency, µM (doses to about 102 µM), for the others: at the top dose activity, negative = inhibition, most hits filed as inhibitors; hit rate 8.8% among 350,000; also: % is scaled to controls: 0 for no effect and ±100 for the full control effect; nearly all actives have a fitted effect of over 75% in size
Target sequence (Q96KQ7 913-1193 limits assumed): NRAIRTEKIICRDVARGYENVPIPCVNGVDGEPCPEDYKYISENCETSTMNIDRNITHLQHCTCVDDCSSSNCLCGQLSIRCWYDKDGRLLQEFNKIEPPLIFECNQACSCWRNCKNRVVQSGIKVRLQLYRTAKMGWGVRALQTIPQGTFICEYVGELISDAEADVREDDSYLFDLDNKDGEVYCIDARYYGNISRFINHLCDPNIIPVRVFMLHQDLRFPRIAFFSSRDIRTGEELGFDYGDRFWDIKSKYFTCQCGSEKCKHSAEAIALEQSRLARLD
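Step 1: enzyme (final 20 nM) with compound, 15 min RT. Step 2: substrate peptide 500 nM and SAM 20 uM, 2 h RT. Step 3: anti-H3K9me1 antibody and AlphaScreen beads, 10 min, then plate read.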
BAZ2B inh: blocks human BAZ2B; Potency, µM (titrated, usually from 114 µM), inactives show top-dose activity change, negative = inhibition, most hits filed as inhibitors; hit rate 4.4% among 360,000; AlphaScreen BAZ2B-H3K14Ac peptide displacement; Q9UIF8; AID 504333; also: % is scaled to controls: 0 for no effect and ±100 for the full control effect; nearly all actives have a fitted effect of over 60% in size
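AlphaScreen displacement of biotin-H3(5-23)K14Ac peptide (50 nM final) from BAZ2B (50 nM final) in PBS pH 7.4, 0.01% Tween-20; complex preformed 30 min RT, then compounds (top 110 uM) 30 min RT, beads 20 min dark.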
JMJD2A Tudor: blocks the human JMJD2A Tudor domain. O75164. AlphaScreen JMJD2A-Tudor / H3K4me3 peptide binding. Potency, µM (doses to about 114 µM), for inactives: top-dose activity change, negative = inhibition, usual class: inhibitors. hit rate 4.4% among 390,000; also: % is scaled to controls: 0 for no effect and ±100 for the full control effect; nearly all actives have a fitted effect of over 50% in size
HP1b binding inh: blocks HP1-beta chromodomain binding to methylated histone tails | P83916 | AlphaScreen HP1-beta / biotin-H3K9me3 peptide binding | Potency, µM (doses to about 114 µM), for inactives: at the highest dose activity change, negative = inhibition, most hits filed as inhibitors | hit rate 0.56% among 390,000 | AID 540317; also: nearly all actives have a fitted effect of over 70% in size
Target sequence (P83916 whole entry, looked up): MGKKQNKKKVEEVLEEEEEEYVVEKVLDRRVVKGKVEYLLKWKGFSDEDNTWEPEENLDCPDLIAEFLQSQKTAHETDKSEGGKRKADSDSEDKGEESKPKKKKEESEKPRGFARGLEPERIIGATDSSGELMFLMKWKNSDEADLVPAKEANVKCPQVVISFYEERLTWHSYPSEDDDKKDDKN
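AlphaScreen: HP1-beta (50 nM) preformed 30 min with biotin-H3(1-18)K9me3 peptide (50 nM) in PBS pH 7.4, 0.01% Tween-20. Compound added for 30 min at RT, then streptavidin donor/nickel chelate acceptor beads (10 ug/mL) for 30 min.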
Sfp PPTase inh: inhibitors of Bacillus subtilis Sfp phosphopantetheinyl transferase; Q9F4F7; Biochemical Sfp PPTase activity, qHTS; Potency, µM, for inactives: largest response in the series, negative = inhibition, hits mostly inhibitors; hit rate 3.5% among 310,000;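 also: the enzyme is Sfp with the accession as filed and its product quenches rhodamine fluorescence; 0% = enzyme reaction without inhibitor and -100% = no enzyme wells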
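Step 1, compound plus 15 nM Sfp-PPTase, 15 min, room temperature. Step 2, add rhodamine-CoA (5 uM) and BHQ-2-YbbR (12.5 uM). Step 3, read 525/598 nm fluorescence at 0 and 30 min.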
PLK1 PBD block: PLK1 (human) polo-box domain binding inhibition; AID 720504; P53350; Plk1 PBD binding of FITC phosphopeptide, fluorescence polarization; hit rate 2.8% among 360,000; Potency, µM, inactives show max response, negative = inhibition, hits mostly inhibitors; also: series mostly up to about 57 µM; % is scaled to controls: 0 for no effect and ±100 for the full control effect; nearly all actives have a fitted effect of over 65% in size
Numbers without * were called inactive; ? = inconclusive; nt = no result given; ! = a repeat was not active; [ ] = another dose, or the depositor's remark. Only some compounds are listed: those with a hit (about 12% of all), similar ones and a draw of the others. Calls follow the shape of the dose curve; as a rule, active = well fitted curve in the direction sought with a large enough effect; inconclusive = small, poorly fitted or top-dose-only effect, or another doubt; inactive = no such curve, though single readings can be large; an effect the other way counts as inactive or inconclusive. Potency is read from the fitted curve at half-maximal effect.

SMILES	G9a block	BAZ2B inh	JMJD2A Tudor	HP1b binding inh	Sfp PPTase inh	PLK1 PBD block
Cc1ccc(Sc2ncccc2C(=O)NCC(c2ccc(F)cc2)N2CCOCC2)cc1C (centres undefined)	0.89µM*	-9%	?	38%	nt	1%
Cc1cc(C)cc(NC(=O)CSc2nccn2C2CCCC2)c1	?	?	-29%	16%	nt	nt
COc1cc(NS(=O)(=O)c2ccc([N+](=O)[O-])cc2)c2ncccc2c1	nt	nt	56µM*	nt	6%	nt
CN1CCN(C(=O)CSc2nnc(COc3ccc(Cl)cc3)o2)CC1	12%	8%	5%	2%	8%	-4%
Cc1ccc(S(=O)(=O)NCC(c2ccc(N(C)C)cc2)N2CCc3ccccc32)cc1 (centres undefined)	11µM*	6.3µM*	14µM*	?	nt	nt
Cc1c(Cl)cccc1NC(=O)Nc1nnc(N2CCCCCC2)s1	-5%[59 µM]	3%	-14%	18%	nt	nt
CCCCOc1ccc(/C=C/C(=O)N(CC)CC(=O)Nc2ccc3c(c2)OCCO3)cc1OC	-41%	-39%	?	-15%	nt	-5%
O=C(CSc1nnc(-c2ccccc2NC(=O)c2ccccc2)o1)OC1CCCCC1	nt	nt	-6%	39%	nt	-1%
OCCOCCN1CCN(Cc2cccc(Oc3ccccc3)c2)CC1	nt	nt	nt	nt	-6%	nt
CCc1nnc(NC(=O)c2nc(Cl)ccc2Cl)s1	?	-12%	-10%	20%	5%	-11%
O=C(NCCCN1CCCC(O)C1)c1cc(COc2ccc(F)cc2F)on1 (centres undefined)	16%	-6%	-17%	14%	12%	-12%
O=S1(=O)C[C@H](N2CCCC2)[C@@H](COCc2ccccc2)N1	nt	nt	nt	nt	nt	-15%
CCOc1ccccc1CN1CCN(Cc2c[nH]c3ccccc23)CC1CCO (centres undefined)	-1%	-4%	-23%	34%	20%	2%
CCN(CC)c1ccc(NC(=O)C2=CCN(S(=O)(=O)c3ccc(F)cc3)CC2)c(C)c1	11µM*	?	?	-7%	-5%	-11%
O=c1[nH]c2ccccc2nc1C(Cl)c1ccccc1 (centres undefined)	?	56µM*	nt	nt	-12%	nt
Cc1ccc(C(=O)N(C)c2nnc(-c3ccncc3)s2)cc1	nt	-34%	79µM*	8%	-4%	-8%
O=C(CSc1nc2ccccc2c(=O)n1Cc1ccco1)c1ccc(F)cc1	-5%	7%	-6%	14%	32µM*	-10%
O=C(O)Cc1sc(NC2CCCCC2)nc1-c1ccc(Cl)cc1	40µM*	?	-26%	-1%	-14%	-12%
COc1ccccc1Nc1nc(C)cs1	3%[2.33 µM]	79µM*!	-15%	-21%	45µM*	17µM*!
COc1ccccc1NS(=O)(=O)c1cc(NC(=S)NCCN2CCOCC2)ccc1N1CCOCC1	10µM*	?	?	?	-106%	5.3µM*
CC(C)NC(=O)COC(=O)c1ccccc1C(=O)c1ccccc1	1%	-15%	-2%	43%	9%	0%
O=C1C=C(Nc2ccccc2C(=O)O)c2ccccc2C1=O	nt	35µM*	22µM*	16µM*	-8%	11µM*
COC(=O)c1ccc(CNC(=O)Cn2cnc3c(OCc4ccccc4)ncnc32)cc1	nt	nt	-23%	37%	nt	-6%
Fc1ccc(NC(=S)NCc2ccccn2)cc1	28%[0.501 µM]	-2%	-35%	21%	5%	-10%
CCOC(=O)c1ccc(NC(=O)c2nccnc2C(=O)O)cc1	28µM*	?	40µM*	15%	-26%	-13%
SMILES	G9a block	BAZ2B inh	JMJD2A Tudor	HP1b binding inh	Sfp PPTase inh	PLK1 PBD block
CCOC(=O)Cc1csc(N/N=C\c2ccc(N(C)C)cc2)n1	45µM*	11µM*	40µM*	-14%	?	-7%
COc1ccc(Nc2nc(-c3c(C)nc4ncccn34)cs2)cc1	18µM*	?	?	-1%	18µM*	-3%
COc1cccc(NC(=O)c2sc3nc(N4CCOCC4)c4c(c3c2N)CC(C)(C)OC4)c1	-4%[59 µM]	0%	-8%	37%	nt	nt
NS(=O)(=O)c1ccc(-c2ccc(/C=C3\C(=O)Nc4cc(Cl)ccc43)o2)cc1	11µM*	56µM*	-30%	10%	?	-1%
COc1ccc2nc(N=NC3=C(O)CC(C)(C)CC3=O)sc2c1	?	40µM*	?	?	?	-18%
CCOC(=O)c1c(NC(=O)CSc2cn(CCNC(=O)c3ccccc3OC)c3ccccc23)sc2c1CCCC2	1%[59 µM]	-33%	-21%	27%	nt	nt
CC1CCCN(S(=O)(=O)c2cccc3nonc23)C1 (centres undefined)	18%	-17%	-15%	36%	15%	-2%
CCOc1ccc(NC(=O)CN2CCc3cc4c(cc3C2)OCCCO4)cc1OCC	10%	-1%	?	-6%	14%	30µM*
CC(Nc1nc(-c2ccc3c(c2)NC(=O)CO3)cs1)c1ccccc1 (centres undefined)	?	?	-21%	33%	-12%	17µM*
COc1ccc(NC(=O)c2ccc(-c3ccc([N+](=O)[O-])cc3)o2)cc1	?	-1%	-10%	18%	-76%	-4%
NC(=O)c1nc2c([nH]c1=O)CCCC2	nt	nt	nt	nt	nt	-2%
CCN(CC)c1ccc(NC(=O)c2sc3nc(-c4ccccc4)cn3c2C)cc1	5µM*	7.9µM*	28µM*	-37%[57 µM]	nt	nt
Cn1c(N/N=C/c2cccs2)cc(=O)n(C)c1=O	50µM*	-4%	7%	35%	-17%	-2%
Cc1cc(C)nc(SC(C(=O)O)c2ccccc2)n1 (centres undefined)	10%[59 µM]	-1%	-11%	48%	11%	?
Cc1nc2sccn2c(=O)c1CCN1CCC(=C(c2ccc(F)cc2)c2ccc(F)cc2)CC1	1%[59 µM]	?	?	-1%	56µM*!	-6%
CC(=O)Nc1ccc(CN2CCc3c([nH]c4ccccc34)C2c2ccccn2)cc1 (centres undefined)	?	?	?	-9%	1%	-10%
COc1ccc(NC(=O)CSc2oc(-c3ccc(C)cc3)nc2S(=O)(=O)c2ccc(C)cc2)c(OC)c1	?	1%	56µM*	?	nt	nt
CCN(CC)c1ccc(CNS(=O)(=O)c2cc3c(cc2C)NC(=O)CO3)cc1	14µM*	-36%	?	8%[57 µM]	nt	nt
N#Cc1c(N)n(-c2ccccc2)c(=O)c2cc([N+](=O)[O-])ccc12	nt	4%	-6%	-35%	9%	-15%
